According to ChEMBL document CHEMBL1157539, “Thousands of chemical starting points for antimalarial lead identification” (Nature, 2010):

Assays:
Format in all cases: functional
Plasmodium falciparum [1] = test: GSK_TCMDC: Inhibition of Plasmodium falciparum 3D7 in whole red blood cells, using parasite LDH activity as an index of growth. Test compounds present at 2uM
Plasmodium falciparum [2] = test: GSK_TCMDC: Inhibition of Plasmodium falciparum Dd2 in whole red blood cells, using parasite LDH activity as an index of growth. Test compounds present at 2uM
HepG2 = test: GSK_TCMDC: Percent inhibition of human HepG2 cell line. Test compounds present at 10uM.

SMILES	Inhibition (Plasmodium falciparum [1])	Inhibition (Plasmodium falciparum [2])	Inhibition (HepG2)
O=C(NCc1cccc(F)c1)Nc1ccc(-c2cccc(-c3nc4ccccc4[nH]3)c2)cc1	86%	2%	14%
CCN(CC)/C(=N/C(=N)Nc1ccc(Cl)cc1)NCCCCCCCCN/C(=N\C(=N)Nc1ccc(Cl)cc1)N(CC)CC	99%	94%	10%
FC(F)(F)c1cccc(Nc2nc3ccccc3nc2Nc2cccc(C(F)(F)F)c2)c1	100%	100%	45%
CC(=O)N(C)C1CCN(Cc2ccc(-c3cccc(-c4nc5cc(F)ccc5[nH]4)c3)cc2)C1.O=C(O)C(F)(F)F (stereo not given)	100%	79%	28%
CC1CCCN(S(=O)(=O)c2cc(Br)cc3c2N(C(=O)C2CC2)CC3)C1 (stereo not given)	83%	70%	0%
COc1ccc(CCNCCCCCCNCCc2cccc([N+](=O)[O-])c2)cc1OC.Cl	93%	0%	13%
O=C(Nc1cc(C(F)(F)F)ccc1N1CCOCC1)C(Cl)(Cl)Cl	100%	100%	0%
CO/C(=C\C=C\c1cc2cc(Cl)c(Cl)cc2[nH]1)C(=O)Nc1ccc(NCCN(C)C)nc1.Cl	93%	56%	27%
COc1ccc(C(=O)NC(c2ccc(Cl)cc2Cl)c2cc(Cl)c3cccnc3c2O)cc1 (stereo not given)	84%	48%	46%
O=C(NCc1ccc(F)cc1)Nc1cccc(-c2ccc(-c3nc4cc(F)ccc4[nH]3)cc2)c1	100%	96%	7%
CN(C)CCOc1ccc(NC(=O)Nc2ccnc3c(Br)cccc23)cc1Cl	97%	25%	10%
COc1ccccc1C(=O)Nc1cccc(N2CCC(NCc3ccc(-n4cccn4)cc3)CC2)c1	86%	30%	9%
COc1ccc(OCCON)cc1.Cl	98%	0%	0%
CN1CCN(CCCN(Cc2csc(-c3ccc(CNCc4ccccc4)cc3)n2)C(=O)Nc2cccc(Cl)c2)CC1.O=C(O)C(F)(F)F	100%	67%	32%
CCn1ccc2c(N3CCCC3=O)cc(C(=O)N[C@@H](Cc3ccccc3)[C@H](O)CNC(C)(C)CCCC(C)C)cc21	96%	98%	11%
Cc1ccc(Nc2nc(NN=Cc3ccc(-c4ccc([N+](=O)[O-])cc4)o3)nc(N3CCOCC3)n2)cc1Cl	95%	47%	12%
Fc1ccc(-c2csc3ncnc(Cl)c23)cc1	94%	95%	3%
COc1ccc2nccc(N3CCC(SCCNCc4ccc5c(n4)NC(=O)CO5)C3)c2n1.Cl (stereo not given)	100%	9%	30%
Cc1csc(-c2nc(NCc3cccnc3)ncc2-c2ccsc2)n1	87%	74%	0%
Fc1ccc(CN2CCN(c3ncnc4cc(-c5ccccc5)sc34)CC2)cc1	82%	82%	7%
c1ccc2cc3c(Nc4ccc(N5CCCCC5)cc4)ccnc3cc2c1	100%	36%	21%
CCOC(=O)c1ccc(NC(=O)N(Cc2ccc(-c3cccc(CN4CCNCC4)c3)cc2)C2CCN(Cc3ccccc3)CC2)cc1.O=C(O)C(F)(F)F	100%	55%	19%
C=C[C@]1(C)C[C@@H](OC(=O)c2n[nH]c3ccccc3c2=O)[C@]2(C)[C@H](C)CC[C@]3(CCC(=O)[C@H]32)[C@@H](C)[C@@H]1O	96%	84%	0%
Cc1ccc(-n2c(=O)c3c(n4c(SC(C)C)nnc24)-c2ccccc2CC32CCCCC2)cc1	95%	88%	8%
Cc1cc(NCCC(=O)NCCc2ccccc2)nc(NCCc2ccc(F)cc2)n1.O=C(O)C(F)(F)F	92%	7%	0%
CN1CCN(Cc2ccc(-c3cc4c(Nc5ccc(OCc6cccc(F)c6)c(Cl)c5)ncnc4s3)[nH]2)CC1	100%	99%	23%
COC(=O)c1ccc2nc(-c3ccc(/C=C/C(=O)NCc4ccc(Cl)c(Cl)c4)cc3)[nH]c2c1	81%	3%	13%
COc1ccc(Cn2cncc2CN(CCC(C)C)C(=O)c2ccc(Cl)nc2Cl)cc1.O=C(O)C(F)(F)F	87%	61%	19%
Cc1ccc(S(=O)(=O)NC(=N)NC(N)=O)cc1	94%	2%	26%
O=C(Nc1ccccc1)c1c[nH]cn1	92%	0%	0%
